Laboratory results reported in PubChem BioAssay (NCATS).
Records with an inconclusive call do not appear. The source made the active and inactive calls. Calls follow the shape of the dose curve; as a rule, active = well fitted curve in the direction sought with a large enough effect; inconclusive = small, poorly fitted or top-dose-only effect, or another doubt; inactive = no such curve, though single readings can be large; an effect the other way counts as inactive or inconclusive.

Tests used:
[1] = qHTS for H2AX Agonists against the NCATS CANVASS Library (AID 1347378); conditions: CHO-K1 H2AX phosphorylation, HTRF TR-FRET, 3 h; series mostly up to 76.9 µM;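 also: phospho-H2AX S139 level in CHO-K1 lysates by TR-FRET emission ratio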
Outline: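 Following overnight seeding, CHO-K1 cells are incubated with a concentration series of compound for 3 hr at 37C (final DMSO 0.76%). Cells are then lysed, detection antibodies added, and emission ratio 665/620 nm recorded after 24 hr at room temperature.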

[2] = qHTS for Inflammasome Signaling Inhibitors: IL-1-beta AlphaLISA screen against the NCATS CANVASS Library (AID 1347379); conditions: THP-1 LPS/ATP, IL-1B AlphaLISA secretion, 16 h; at 57.5 µM (top of the series) unless noted;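 also: human THP-1 cells primed with LPS then triggered with ATP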
Outline: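 THP-1, 1 hr compound pre-incubation, then LPS 250 ng/mL + ATP 1.25 mM (final); 16 hr total with compound; IL-1B AlphaLISA, ex 680/em 615 nm; 11-point qHTS, up to 57.5 uM final.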

[3] = Inflammasome Signaling qHTS Counterscreen: IL-1-beta AlphaLISA counterscreen against the NCATS CANVASS Library (AID 1347381); conditions: Purified IL-1beta AlphaLISA signal interference counterscreen; series mostly up to 57.5 µM;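 also: cell-free check with purified IL-1β in medium and no THP-1 cells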
Outline: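 Here, no cellular stimulation occurs; compounds in an 11-point series meet 4 pg purified IL-1-beta directly. Bead-based AlphaLISA detection follows (1 h acceptor/antibody, then 30 min donor, dark, room temperature), with excitation at 680 nm.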

[4] = Cytotoxicity qHTS for assessment of Hepg2 cells membrane integrity screened against the NCATS CANVASS Library (AID 1347387); conditions: HepG2 LDH release (CytoTox-ONE) fluorescence, 5 h; series mostly up to 91.4 µM
Outline: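 Membrane damage in HepG2 monolayers was estimated from released LDH, measured with CytoTox-ONE (ex 560/em 590 nm), after 5 hr treatment across 0.59 nM - 46 uM final.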

[5] = qHTS for Activators of p53 Stress Response Pathway screened against the NCATS CANVASS Library (AID 1347388); conditions: p53RE-bla HCT-116, beta-lactamase reporter, 16 h; series mostly up to 91.4 µM
Outline: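 p53RE-bla HCT-116 cells (4000/well) were pre-incubated for 5 h, then treated with compound (11 points) for 16 h at 37C. After 2 h with CCF4, the 460/530 nm ratio gave reporter activation; CellTiter-Glo measured viability.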

[6] = qHTS assay for small molecule disruptors of mitochondrial membrane potential screened against the NCATS CANVASS Library (AID 1347389); conditions: HepG2 mitochondrial membrane potential, m-MPI red/green ratio, 1.5 h; series mostly up to 91.4 µM; also: nearly all actives have a fitted effect of over 60% in size
Outline: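 Cells (HepG2) seeded the day before received compound or DMSO for 1 hr, then Mito-MPS dye for 30 min at 37C; emission at 590 nm over 535 nm gave the polarization signal.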

[7] = Secretion counterscreen for inhibitors of the SERCaMP assay screened against the NCATS CANVASS Library (AID 1347390); conditions: SH-SY5Y constitutive GLuc secretion, luminescence, 20 h; series mostly up to 76.6 µM;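 also: light from luciferase secreted into medium read as a measure of general secretion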
Outline: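 Counterscreen identifying compounds that disrupt secretion, using SH-SY5Y cells with a constitutively secreted Gaussia luciferase reporter. A 20 h compound exposure (top 77 uM) precedes luminescent detection with coelenterazine.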

[8] = qHTS for activators of Nrf2/ARE signaling pathway screened against the NCATS CANVASS Library (AID 1347391); conditions: ARE-bla HepG2, beta-lactamase reporter, 16 h; series mostly up to 91.4 µM; also: nearly all actives have a fitted effect of over 60% in size
Outline: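 Activation of Nrf2/ARE was scored in ARE-bla HepG2 cells after 16 h compound exposure using CCF4 beta-lactamase fluorescence ratio readings.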

[9] = qHTS for activators of dead-cell proteases activity screened against the NCATS CANVASS Library (AID 1347392); conditions: HepG2 cytotoxicity, dead-cell protease luminescence, 5 h; series mostly up to 91.4 µM;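 also: luminescence from protease leaking out of membrane-damaged cells cleaving impermeant substrate; rising signal means more cytotoxicity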
Outline: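 HepG2, 2000 cells/well, 18 h attach; cpd 11-pt, 5 h 37C 5% CO2; CytoTox-Glo (AAF-aminoluciferin) 15 min RT; luminescence read.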

[10] = qHTS for Antimalaria activity screened against the NCATS CANVASS Library (AID 1347380);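 also: Plasmodium falciparum strain Dd2 asexual parasites grown in red blood cells; nearly all actives have a fitted effect of over 40% in size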; conditions: P. falciparum Dd2 growth, SYBR Green fluorescence, 72 h; series mostly up to 28.7 µM
Outline: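 Measures proliferation or cytotoxicity against Dd2 blood stages in 72 h cultures, 11-point qHTS dosing, with SYBR Green fluorescence as read-out; dihydroartemisinin titration served as control.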

Measured: outcome

O=C(O)Cc1c[nH]c2ccc(O)cc12
inactive: [1] | [2] inactive [at 114 µM] | [3] | [4] | [5] | [6] | [7] | [8] | [9]

CC(=O)NCCc1c[nH]c2ccc(O)cc12
inactive: all assays above
